Compound activity from PubChem BioAssay.
Sampled rows, rich in hits. Any-hit rate of the full collection: about 1.5%.
GALK inhibitor: blocks human galactokinase activity | P51570 | Purified GALK, Kinase-Glo residual ATP luminescence | Potency, µM (top dose mostly 57.5 µM), inactives show at the highest dose activity change, negative = inhibition, hits mostly inhibitors | 0.007% of 270,000 active | AID 1868; further: potency means the concentration at half of the fitted maximal effect; on the % scale 0 is the no-effect control and ±100 the full control effect
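Human GALK (5 nM) with 35 uM ATP and 100 uM galactose in 20 mM HEPES pH 8.0, 5 mM MgCl2, 60 mM NaCl, 1 mM DTT, 0.01% BSA. After 1 h at room temperature, leftover ATP was read by Kinase-Glo Plus luminescence.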
FBPA coupling cs: counter-screen for Giardia aldolase inhibitors: coupling enzyme system; coupling enzyme system counterscreen, AmpLite Red fluorescence; activity change, negative = inhibition, % at 58.2 µM, hits read low; 0.67% of 290,000 active; AID 2472; in the data active means activity change below about -30%; further: on the % scale 0 is the no-effect control and ±100 the full control effect
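Final compound at 57.5 uM, incubated 10 min at RT with coupling enzyme reagent (glyceraldehyde-3-phosphate), then 20 min with substrate and AmpLite Red detection. Fluorescence read at 525/598 nm; tests interference with the coupling assay, not aldolase inhibition.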
TrxR1 substrate: rat thioredoxin reductase 1 substrate activity; Potency, µM (titrated, usually from 114 µM), for inactives: at the highest dose activity change, negative = substrate turnover; 0.01% of 390,000 active; purified TrxR1 substrate turnover, NADPH consumption readout; O89049; further: potency means the concentration at half of the fitted maximal effect; on the % scale 0 is the no-effect control and ±100 the full control effect; nearly all actives have a fitted effect of over 50% in size
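Rat TrxR1, dispensed at 90 nM, was prereduced with 400 uM NADPH (final) for 5 min at ~22 deg C, then incubated with compound 15 min before 400 uM selenite. A first-read NADPH fluorescence drop versus no-compound background flagged substrates.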
TrxR1 inh-1: blocks rat thioredoxin reductase 1; AID 588453; recombinant rTrxR1, NADPH fluorescence consumption, selenite substrate; 1% of 390,000 active; Potency, µM (highest dose often 114 µM), without a hit: at the highest dose activity change, negative = inhibition, actives largely listed as inhibitors; O89049; further: potency means the concentration at half of the fitted maximal effect; on the % scale 0 is the no-effect control and ±100 the full control effect; nearly all actives have a fitted effect of over 65% in size
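Rat TrxR1 (90 nM in the dispensed reagent) was pre-reduced with 400 uM NADPH for 5 min at room temperature, then incubated with compound for 15 min. After 400 uM selenite was added, NADPH fluorescence (Ex 340/Em 450 nm) was followed for 8 min.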
USP1 inh: inhibitors of human USP1/UAF1 deubiquitinase. O94782. recombinant USP1/UAF1, Ub-Rhodamine cleavage fluorescence. Potency, µM (doses to about 57.1 µM), for the others: top-dose activity change, negative = inhibition, hits mostly inhibitors. 0.23% of 390,000 active. AID 743255; further: potency means the concentration at half of the fitted maximal effect; on the % scale 0 is the no-effect control and ±100 the full control effect; nearly all actives have a fitted effect of over 60% in size
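Step one: compound is pinned into 1nM USP1/UAF1 in HEPES pH 7.8 buffer with TCEP. Step two: 15 min room-temperature incubation. Step three: Ub-Rho (150nM final) starts cleavage, tracked by fluorescence over six one-minute reads.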
TRb-SRC2 inh: TRb-SRC2 (human) interaction inhibition. AlphaScreen TRb LBD-SRC2 peptide binding, luminescence. shares compounds with TrxR1 inh-1. AID 2444. 50% of 30 active. Potency, µM; calls by dose curve
HepG2 tox: reduces HepG2 viability in TRb-SRC2 counter-screen; AID 2447; shares compounds with TrxR1 inh-1; HepG2 viability, ATP luminescence (CellTiter-Glo), 72 h; Potency, µM; 50% of 40 active; calls by dose curve
AR-SRC2 inh: selectivity of TRb-SRC2 inhibitors: human androgen receptor-SRC2 inhibition | calls only | shares compounds with TrxR1 inh-1 | AR-LBD Tx-SRC2-3 fluorescence polarization, 3 h | 25 tested, under 10 active | AID 2448; call rule not given here
PPARg DRIP2 FP: selectivity of TRb-SRC2 inhibitors: human PPARgamma coactivator binding inhibition; shares compounds with TrxR1 inh-1; PPARg LBD / Texas Red DRIP-2 peptide, fluorescence polarization, 3 h; Potency, µM; 25 tested, under 10 active; AID 2449; calls by dose curve
Target sequence (P37231 whole entry, looked up, the tested form may be a part): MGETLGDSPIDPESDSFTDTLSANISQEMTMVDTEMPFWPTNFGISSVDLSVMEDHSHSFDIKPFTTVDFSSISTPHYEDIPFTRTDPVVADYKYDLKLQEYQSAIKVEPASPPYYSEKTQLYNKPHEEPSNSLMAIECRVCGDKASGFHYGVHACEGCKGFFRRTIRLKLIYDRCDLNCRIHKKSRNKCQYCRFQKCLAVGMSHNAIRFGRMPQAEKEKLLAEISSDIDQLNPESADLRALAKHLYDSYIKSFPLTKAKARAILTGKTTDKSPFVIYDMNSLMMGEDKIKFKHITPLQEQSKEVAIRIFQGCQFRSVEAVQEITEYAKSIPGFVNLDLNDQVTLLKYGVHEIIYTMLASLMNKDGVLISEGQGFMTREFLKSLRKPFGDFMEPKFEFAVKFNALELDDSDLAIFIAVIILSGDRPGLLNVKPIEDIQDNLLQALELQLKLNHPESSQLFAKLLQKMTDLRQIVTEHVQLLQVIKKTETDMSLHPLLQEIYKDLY
VDR SRC2 FP: VDR-SRC2 (human) interaction inhibition, selectivity. shares compounds with TrxR1 inh-1. VDR LBD/SRC2-3 peptide, fluorescence polarization, 3 h. Potency, µM. 25 tested, under 10 active; calls by dose curve
TRb SRC2 FluoFP: disrupts human TRb binding to fluorescein-SRC2 peptide | shares compounds with TrxR1 inh-1 | TRb LBD / fluorescein-SRC2 peptide, fluorescence polarization | Potency, µM | 20 tested, under 10 active | AID 2487; call rule not given here
GR inh: inhibits human glutathione reductase in TrxR1 counterassay | purified GR, DTNB reduction absorbance 405 nm kinetic | 55 tested, under 10 active | activity change, negative = inhibition, % at 57.1 µM | shares compounds with TrxR1 inh-1
TrxR1 inh-2: rat TrxR1 inhibition, primary screen retest | shares compounds with TrxR1 inh-1 | recombinant TrxR1, NADPH fluorescence consumption, selenite substrate | Potency, µM, actives largely listed as inhibitors | 50% of 55 active | AID 652023
TrxR1 insulin: TrxR1 inhibitors: insulin reduction mechanism-of-action test | shares compounds with TrxR1 inh-1 | TrxR1 Trx-coupled insulin reduction, NADPH absorbance 340 nm | Potency, µM | 20% of 55 active;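 active means compounds with a measured potency under 100 micromolar; inconclusive means filed, but no rule given; inactive means potency at or above that, or unmeasurable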
TrxR1 inh-3: blocks rat TrxR1 reduction of DTNB. shares compounds with TrxR1 inh-1. purified TrxR1, DTNB reduction, A412. Potency, µM. 90% of 55 active;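 active means a half-inhibiting concentration could be measured and was below 100 µM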
* hit, by the source's call; ! = not confirmed by another sample; [ ] = remark or other dose. Unless noted, the call rests on the fitted dose curve; in most records, active means well fitted curve in the direction sought with a large enough effect; inconclusive means small, poorly fitted or top-dose-only effect, or another doubt; inactive means no such curve, though single readings can be large; an effect the other way counts as inactive or inconclusive.

For O=C(COC(=O)c1ccc(F)c([N+](=O)[O-])c1)NC1C2CC3CC(C2)CC1C3 (stereo not given) the results were TRb-SRC2 inh 8.7µM*, HepG2 tox inconclusive, AR-SRC2 inh inactive, PPARg DRIP2 FP inactive and VDR SRC2 FP inactive.
`O=C(c1ccc(-c2ccc([N+](=O)[O-])cc2)o1)N1CCCCCCC1` gave TrxR1 substrate -11.4%, TrxR1 inh-1 5.01µM*, USP1 inh -11.9%, GR inh -19.0, TrxR1 inh-2 4.74*, TrxR1 insulin inactive and TrxR1 inh-3 1.05µM*.
`CCC(OC(=O)c1ccc(S(C)(=O)=O)c([N+](=O)[O-])c1)C(=O)NC1C2CC3CC(C2)CC1C3` (stereo not given) gave HepG2 tox 7.6µM*.
Screening COc1cccc(CNC(=O)COC(=O)c2ccc(S(C)(=O)=O)c([N+](=O)[O-])c2)c1 returned TrxR1 substrate 0.5%, TrxR1 inh-1 1.26µM*, TRb-SRC2 inh inactive, HepG2 tox inactive, AR-SRC2 inh inactive, PPARg DRIP2 FP inactive, VDR SRC2 FP inactive and TRb SRC2 FluoFP inactive.
`Cc1ccc(/C=C(\C#N)C(=O)Nc2cccc(Br)c2)o1` gave TrxR1 substrate 1.8%, TrxR1 inh-1 11.4% and USP1 inh -11.7%.
Screening O=C(COC(=O)c1ccc(Cl)c([N+](=O)[O-])c1)NC1C2CC3CC(C2)CC1C3 (stereo not given) returned TRb-SRC2 inh inactive, HepG2 tox inactive, AR-SRC2 inh inactive, PPARg DRIP2 FP inactive and VDR SRC2 FP inactive.
Cc1ccc2[nH]c(C)c(/C=C/c3cc[n+](C)cc3)c2c1 was read as GALK inhibitor 4.5%, FBPA coupling cs 0.5, TrxR1 substrate -17.3%, TrxR1 inh-1 -18.0% and USP1 inh inconclusive.
Fc1ccc(/C=C2\CCCC3=C2Nc2ncnn2C3c2ccc(F)cc2)cc1 (stereo not given) was read as GALK inhibitor -0.4%, FBPA coupling cs -11.5, TrxR1 substrate 1.4%[57.1 µM], TrxR1 inh-1 0.708µM*, USP1 inh -13.0%, GR inh -15.6, TrxR1 inh-2 2.99*, TrxR1 insulin inactive and TrxR1 inh-3 0.249µM*.
CN(C)c1ccc(C=O)c(F)c1 was read as TrxR1 substrate -17.7% and TrxR1 inh-1 -15.3%.
Cc1cc(S(=O)(=O)c2ccc([N+](=O)[O-])cn2)ccc1Br was read as TrxR1 substrate 9.6%[57.1 µM], TrxR1 inh-1 0.112µM*, USP1 inh -3.6%, GR inh -0.9, TrxR1 inh-2 0.119*, TrxR1 insulin 35µM* and TrxR1 inh-3 0.011µM*.
Screening CS(=O)(=O)c1ccc(C(=O)OCC(=O)NCC2CCCO2)cc1[N+](=O)[O-] (stereo not given) returned TrxR1 substrate 2.0%, TrxR1 inh-1 3.55µM*, TRb-SRC2 inh inactive, HepG2 tox inconclusive, AR-SRC2 inh inactive, PPARg DRIP2 FP inactive, VDR SRC2 FP inactive and TRb SRC2 FluoFP inactive.
Cn1cccc1C(=O)NC(=O)COC(=O)c1ccc(S(C)(=O)=O)c([N+](=O)[O-])c1 was read as TrxR1 substrate -2.9%, TrxR1 inh-1 4.47µM*!, USP1 inh -11.6%, TRb-SRC2 inh 26.8µM*, HepG2 tox inconclusive, AR-SRC2 inh inactive, PPARg DRIP2 FP 51.6µM*, VDR SRC2 FP inconclusive and TRb SRC2 FluoFP inconclusive.
Screening COc1cc(C)c(CNc2cccc(C)c2)cc1C returned GALK inhibitor 5.0%, FBPA coupling cs 0.6, TrxR1 substrate 5.4%, TrxR1 inh-1 10.9% and USP1 inh -7.0%.
Screening CC1CCN(C(=O)C(C)OC(=O)c2ccc(S(C)(=O)=O)c([N+](=O)[O-])c2)CC1 (stereo not given) returned TrxR1 substrate 5.5%, TrxR1 inh-1 11.2µM*, TRb-SRC2 inh 7.3µM*, HepG2 tox inactive, AR-SRC2 inh inactive, PPARg DRIP2 FP inactive, VDR SRC2 FP inactive and TRb SRC2 FluoFP 3.6µM*.
Screening CS(=O)(=O)c1ccc(C(=O)OCC(=O)NC(=O)NC2CCCCC2)cc1[N+](=O)[O-] returned TrxR1 substrate -4.1%, TrxR1 inh-1 7.08µM*, TRb-SRC2 inh 16.7µM*, HepG2 tox inactive, AR-SRC2 inh inactive, PPARg DRIP2 FP inconclusive, VDR SRC2 FP 48.7µM* and TRb SRC2 FluoFP 13.9µM*.
CC1=C(Nc2ccc(C(=O)O)cc2)C(=O)c2ccccc2C1=O was read as FBPA coupling cs -12.4, TrxR1 substrate -7.3%, TrxR1 inh-1 inconclusive and USP1 inh inconclusive.
`Cc1ccc(F)cc1NC(=O)COC(=O)c1ccc(S(C)(=O)=O)c([N+](=O)[O-])c1` gave TrxR1 substrate 1.2%, TrxR1 inh-1 2µM*, TRb-SRC2 inh inactive, HepG2 tox 12.5µM* and TRb SRC2 FluoFP inactive.
CC1CCN(C(=O)COC(=O)c2ccc(S(C)(=O)=O)c([N+](=O)[O-])c2)CC1 was read as HepG2 tox 20µM*.
